# An excerpt weighted towards active compounds, which were near 3.5% of everything screened.
# BoNT A protease – inhibitors of Botulinum neurotoxin A light chain protease | 0.17% of 360,000 active | multiplex microsphere protease substrate cleavage, flow cytometry | AID 588499 | inhibition, % at 10 µM
# BoNT-F LC inh – BoNT F light chain protease inhibition; Multiplex microsphere protease cleavage assay, flow cytometry; inhibition, % at 10 µM; 0.22% of 360,000 active; AID 588497; in the data active means inhibition above about 35%, passing the limit was not always enough; inconclusive means no clear call, values can overlap the other calls
# Anthrax LF prot – inhibitors of Bacillus anthracis lethal factor protease; inhibition, % at 10 µM; multiplex microsphere protease cleavage assay, LF; AID 588501; 0.12% of 360,000 active
# Target sequence (P15917 whole entry, looked up): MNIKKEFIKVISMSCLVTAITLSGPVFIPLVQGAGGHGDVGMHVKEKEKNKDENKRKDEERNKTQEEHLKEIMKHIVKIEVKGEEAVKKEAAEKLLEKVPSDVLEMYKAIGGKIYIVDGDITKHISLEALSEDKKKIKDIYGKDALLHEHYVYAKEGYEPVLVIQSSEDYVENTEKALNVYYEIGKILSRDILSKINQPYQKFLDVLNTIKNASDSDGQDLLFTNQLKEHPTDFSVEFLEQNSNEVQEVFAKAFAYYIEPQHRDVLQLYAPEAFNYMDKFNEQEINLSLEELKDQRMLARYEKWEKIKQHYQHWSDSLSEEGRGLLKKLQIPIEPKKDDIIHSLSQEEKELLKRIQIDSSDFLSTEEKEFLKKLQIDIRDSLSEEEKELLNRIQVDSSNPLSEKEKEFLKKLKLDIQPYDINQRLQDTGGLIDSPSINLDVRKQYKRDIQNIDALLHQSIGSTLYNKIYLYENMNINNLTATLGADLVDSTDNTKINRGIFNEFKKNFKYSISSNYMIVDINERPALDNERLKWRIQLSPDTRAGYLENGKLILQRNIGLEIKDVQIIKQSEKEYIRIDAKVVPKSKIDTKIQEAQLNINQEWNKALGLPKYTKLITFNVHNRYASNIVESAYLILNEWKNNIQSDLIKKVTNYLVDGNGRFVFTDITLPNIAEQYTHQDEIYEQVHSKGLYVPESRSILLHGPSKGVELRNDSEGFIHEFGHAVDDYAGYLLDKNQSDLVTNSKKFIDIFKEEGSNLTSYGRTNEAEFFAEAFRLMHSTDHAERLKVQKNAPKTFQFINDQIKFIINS
# Autofluor counter – flagged as autofluorescent in microsphere protease counterscreen; fluorescence intensity (no concentration beside the values); compound autofluorescence counterscreen, microsphere flow cytometry; active compounds read high; 3.1% of 360,000 active; in the data active means fluorescence intensity above about 16000; inconclusive means no clear call, values can overlap the other calls
# Numbers stand for hits; i = inactive; ? = inconclusive. Unless noted, no stated cut-off is given here; in the data, active means inhibition above about 30%; inconclusive means no clear call, values can overlap the other calls; inactive means below that.
SMILES,BoNT A protease,BoNT-F LC inh,Anthrax LF prot,Autofluor counter
O=C(Nc1ccncc1)c1cn(-c2ccccc2)nc1-c1cccs1,i,i,i,?
O=C(NC1CCCCC1)C(c1ccccc1F)N(Cc1ccco1)C(=O)Cn1nnc2ccccc21 (centres undefined),i,i,i,i
CSc1nnc(C)c(=O)[nH]1,i,i,i,25237
CCCCc1nnc(NC(=O)CCSc2ccccc2)s1,i,i,i,i
COc1ccccc1-c1noc2c1C(=O)N(Cc1cn(C3CCCC3)nn1)CC2,i,i,i,i
COc1ccc(CC(=O)Nc2c3c(nn2-c2cccc(Cl)c2)CS(=O)(=O)C3)cc1,i,i,i,i
CC1(C(=O)NCc2cccnc2)Cc2c(-c3cccc(C(F)(F)F)c3)ccnc2O1 (centres undefined),i,i,i,i
CCOC(=O)/C(C(N)=NCCO)=C(/O)c1ccccc1,i,i,i,17067
CSc1nc2[nH]c(=O)n(O)c(=O)c2n1Cc1ccccc1,i,i,i,i
NC(Cc1ccc(Cl)cc1)c1csc(Nc2ccc(C(=O)NCCCO)cn2)n1 (centres undefined),i,i,i,i
Cc1cc2cc(CNC(=O)c3ccc4c(c3)OCO4)ccc2[nH]1,67.0,i,i,i
CC1=C(C(=O)Nc2ccccc2)C(c2ccc(C)o2)n2ncnc2N1 (centres undefined),i,i,i,i
CCCCOc1ccc(C(=O)NCC2(c3ccccc3)CCOCC2)cc1,?,i,i,22415
CCCc1cc(C(=O)Cc2ccc(C(=O)OCC)o2)c(O)cc1O,i,i,i,i
C=CCn1c(SCC(=O)Nc2ccc3c(c2)OCO3)nnc1-c1cc(Br)ccc1O,i,i,i,24540
Cc1ccc(OCC(=O)N/N=C2\CCOc3c(C)cccc32)cc1,i,i,i,22762
Cc1c(-c2cccs2)[n+](=O)c2c(n1[O-])CCCC2,i,i,i,20042
CCC1Oc2ccc(C)cc2N(CC(=O)NCc2cccc(OC)c2)C1=O (centres undefined),i,i,i,17853
CC1(C)NC(=O)N(CCCCOc2ccc(Cl)cc2C=O)C1=O,i,i,i,i
Cc1cc(C(=O)N2CCCC2(C)C(=O)NCC(C)C)nn1C(C)(C)C (centres undefined),i,i,i,i
Cc1cc(F)ccc1S(=O)(=O)NCC(c1cccnc1)N1CCc2ccccc21 (centres undefined),i,i,i,i
CCC(C(=O)NC1CCCC1)N(Cc1ccco1)C(=O)Cn1nnc(-c2ccc(C)cc2)n1 (centres undefined),i,i,i,19503
CN1C(=O)N(CC(=O)c2ccc3c(c2)OCO3)C(=O)C12CCCCC2,i,i,i,i
CN(C)S(=O)(=O)c1ccc(C(=O)Nc2ccccc2F)cc1,i,i,i,16551
O=C(O/N=C1/CCSc2ccccc21)c1ccc(F)cc1,?,i,i,24780
SMILES,BoNT A protease,BoNT-F LC inh,Anthrax LF prot,Autofluor counter
CCCOc1ccc(C2C(=O)N(C3CCCCCC3)CC(=O)N2Cc2ccco2)cc1OC (centres undefined),i,i,i,22488
COC(=O)c1ccccc1NC(=O)Oc1ccc(C(C)C)cc1,i,i,i,24059
CC12CCC(C(=O)Nc3ccc4c(c3)OCCO4)(OC1=O)C2(C)C (centres undefined),i,i,i,23818
NC(=O)Cn1cc(/C=N\NS(=O)(=O)c2ccc(Cl)cc2)c2ccccc21,i,i,i,i
CCNC(=S)N/N=C/c1ccc(OCCOc2ccccc2C)cc1,i,i,i,23540
COc1ccccc1NC(=O)c1oc2ccccc2c1C,i,i,i,i
O=C(NC1CCCC1)C1c2ccccc2C(=O)N1C1CCCCC1 (centres undefined),i,i,i,19915
CCNC(=O)C1CCCN(C(=O)Cc2ccc3ccccc3c2)CC1 (centres undefined),i,i,i,i
CCOC(=O)/C(=C/C1=CC(=C/N(C)C)/C(=O)O1)C(C)=O,i,36,i,i
CN(C(=O)COC(=O)COc1ccccc1F)C1CCS(=O)(=O)C1 (centres undefined),i,38,i,i
COc1cccc(C(C)(O)c2nc(-c3cccs3)cs2)c1 (centres undefined),i,i,i,i
Cc1ccccc1CN1C[C@H]2CON(C)[C@H]2C[C@H]1c1cccc(Br)c1,i,i,i,i
CC1(C(=O)NS(=O)(=O)c2cccs2)CCN1C(=O)CC1CC1 (centres undefined),i,i,i,i
COc1ccc(N(CC(=O)Nc2ccccc2C(=O)NCc2ccco2)S(C)(=O)=O)cc1,i,i,i,22786
Cc1ccc(C(=O)C(OC(=O)COc2ccccc2C)c2ccccc2)cc1 (centres undefined),i,i,i,17155
CSCC[C@H](NC(=O)OC(C)(C)C)c1nnc(SCC(N)=O)o1,i,i,i,i
Cc1c2c(cc3c1[nH]c1ccccc13)C=NCC2,i,i,i,21778
CCC(C)Sc1ccc([C@@H]2[C@H]3C(=O)N(CC)C(=O)[C@H]3[C@]3(C(=O)OC)CCCCN23)cc1 (some centres undefined),i,i,i,i
O=C(Nc1ccccc1C(=O)O)c1cccc(NC(=O)c2ccc(Br)o2)c1,i,i,i,i
O=C(CSc1nnc(-c2cnccn2)n1Cc1ccco1)c1ccc2ccccc2c1,?,i,i,21448
CC(C1SC(=S)NC1=O)C1SC(=S)NC1=O (centres undefined),i,i,i,i
O=C(NCc1ccccn1)c1ccco1,i,i,i,i
Cc1cccc(NC(=O)c2ccccc2C(=O)O)c1,i,i,i,19743
COCc1nnc(NC(=O)CCSc2ccccc2)s1,?,i,i,20338
NC(=O)C1CC2(C1)CC(C(N)=O)C2 (centres undefined),i,i,i,i
SMILES,BoNT A protease,BoNT-F LC inh,Anthrax LF prot,Autofluor counter
Fc1ccc(OCc2nc(-c3ccncc3)n[nH]2)cc1,i,i,i,i
Cc1nc2ccccn2c1C(=O)N/N=C/c1cc(C)n(-c2ccc(Br)cc2)c1C,i,i,i,23974
O=S(=O)(N/N=C/c1cn(Cc2ccccc2)c2ccccc12)c1ccccc1,i,i,i,22504
Cc1ccccc1OCC(=O)OC(C(=O)c1ccccc1)c1ccccc1 (centres undefined),i,i,i,i
O=C(NCCNC(=O)C(F)(F)F)c1ccncc1,i,i,?,?
COC(=O)N1CCN(c2ccc(C(C)=O)cc2)CC1,?,i,i,18481
O=C(NCc1ccccc1)C1(c2ccccc2)CCN(S(=O)(=O)c2ccccc2)CC1,i,i,i,16987
CCOC(=O)c1[nH]c2ccccc2c1NC(=O)c1ccc(S(=O)(=O)N(C)C)cc1,i,i,i,i
C[C@@H]1CN([C@H](C)CO)C(=O)CCCn2nncc2CO[C@H]1CN(C)S(=O)(=O)c1ccc(Oc2ccccc2)nc1,i,i,i,i
CC(C)(C)CNC(=O)C1(C)CCN1C(=O)c1ccccc1CCc1ccccc1 (centres undefined),i,i,i,i
CCCOc1ccc(-c2nc(=S)[nH][nH]2)cc1,?,i,i,22693
O=c1[nH]c(CN2CCN(C/C=C/c3ccccc3)CC2)nc2ccccc12,?,i,i,21675
COc1ccc(C(C)(C)C)cc1NC(=O)COC(=O)CN1C(=O)NC2(CCCCC2C)C1=O (centres undefined),i,i,i,i
c1ccc(-c2nnc(SCc3nc4ccccc4[nH]3)n2Cc2ccco2)cc1,?,i,i,22637
Cc1cc(C)cc(CC2CC(=O)N(c3ccc(Cl)cn3)C2=O)c1 (centres undefined),i,i,i,22513
O=C(Nc1ccc(C(=O)O)cc1)/C(=C\c1ccc2c(c1)OCO2)NC(=O)c1ccccc1Cl,i,i,i,i
